# Measured values as given in PubChem BioAssay.
# Active and inactive are the calls of the source.
# Assays:
# [1] = small molecules captured by biotinylated probe aFSTL3 – biochemical, small-molecule microarray, fluorescence 635/667, stem cell growth factor project, primary screen (AID 1064); details: higher = more signal;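 note: measures binding of the biotinylated anti-FSTL3 antibody to printed compounds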
# [2] = binders from COS7 lysate, DM2A8 probe, primary screen, torsin A project, cell lysate, small-molecule microarray, fluorescence 635/667 (AID 1065); details: higher = more signal, COS7 lysate expressing mutant human TOR1A
# [3] = small molecules captured by biotinylated probe aFGF2 – biochemical, small-molecule microarray, fluorescence 635/667, stem cell growth factor project, primary screen (AID 1067); details: higher = more signal;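 note: measures binding of biotinylated aFGF2 protein to printed compounds on slides; z-score merges feature fluorescence and signal-to-noise across triplicate slides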
# [4] = small molecules captured by biotinylated probe aFGF10 – biochemical, small-molecule microarray, fluorescence 635/667, stem cell growth factor project, primary screen (AID 1071); details: higher = more signal;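 note: score merges 667 nm spot intensity and signal to noise from triplicate slides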
# [5] = target: Neurogenic locus notch homolog protein 2 (Homo sapiens) (UniProt Q04721); assay: small molecules binding Notch2 protein – biochemical, small-molecule microarray, 635 nm fluorescence, stem cell growth factors, primary screen (AID 1073); details: higher = more signal
# Neurogenic locus notch homolog protein 2 (Homo sapiens), sequence (Q04721 whole entry, looked up, canonical isoform): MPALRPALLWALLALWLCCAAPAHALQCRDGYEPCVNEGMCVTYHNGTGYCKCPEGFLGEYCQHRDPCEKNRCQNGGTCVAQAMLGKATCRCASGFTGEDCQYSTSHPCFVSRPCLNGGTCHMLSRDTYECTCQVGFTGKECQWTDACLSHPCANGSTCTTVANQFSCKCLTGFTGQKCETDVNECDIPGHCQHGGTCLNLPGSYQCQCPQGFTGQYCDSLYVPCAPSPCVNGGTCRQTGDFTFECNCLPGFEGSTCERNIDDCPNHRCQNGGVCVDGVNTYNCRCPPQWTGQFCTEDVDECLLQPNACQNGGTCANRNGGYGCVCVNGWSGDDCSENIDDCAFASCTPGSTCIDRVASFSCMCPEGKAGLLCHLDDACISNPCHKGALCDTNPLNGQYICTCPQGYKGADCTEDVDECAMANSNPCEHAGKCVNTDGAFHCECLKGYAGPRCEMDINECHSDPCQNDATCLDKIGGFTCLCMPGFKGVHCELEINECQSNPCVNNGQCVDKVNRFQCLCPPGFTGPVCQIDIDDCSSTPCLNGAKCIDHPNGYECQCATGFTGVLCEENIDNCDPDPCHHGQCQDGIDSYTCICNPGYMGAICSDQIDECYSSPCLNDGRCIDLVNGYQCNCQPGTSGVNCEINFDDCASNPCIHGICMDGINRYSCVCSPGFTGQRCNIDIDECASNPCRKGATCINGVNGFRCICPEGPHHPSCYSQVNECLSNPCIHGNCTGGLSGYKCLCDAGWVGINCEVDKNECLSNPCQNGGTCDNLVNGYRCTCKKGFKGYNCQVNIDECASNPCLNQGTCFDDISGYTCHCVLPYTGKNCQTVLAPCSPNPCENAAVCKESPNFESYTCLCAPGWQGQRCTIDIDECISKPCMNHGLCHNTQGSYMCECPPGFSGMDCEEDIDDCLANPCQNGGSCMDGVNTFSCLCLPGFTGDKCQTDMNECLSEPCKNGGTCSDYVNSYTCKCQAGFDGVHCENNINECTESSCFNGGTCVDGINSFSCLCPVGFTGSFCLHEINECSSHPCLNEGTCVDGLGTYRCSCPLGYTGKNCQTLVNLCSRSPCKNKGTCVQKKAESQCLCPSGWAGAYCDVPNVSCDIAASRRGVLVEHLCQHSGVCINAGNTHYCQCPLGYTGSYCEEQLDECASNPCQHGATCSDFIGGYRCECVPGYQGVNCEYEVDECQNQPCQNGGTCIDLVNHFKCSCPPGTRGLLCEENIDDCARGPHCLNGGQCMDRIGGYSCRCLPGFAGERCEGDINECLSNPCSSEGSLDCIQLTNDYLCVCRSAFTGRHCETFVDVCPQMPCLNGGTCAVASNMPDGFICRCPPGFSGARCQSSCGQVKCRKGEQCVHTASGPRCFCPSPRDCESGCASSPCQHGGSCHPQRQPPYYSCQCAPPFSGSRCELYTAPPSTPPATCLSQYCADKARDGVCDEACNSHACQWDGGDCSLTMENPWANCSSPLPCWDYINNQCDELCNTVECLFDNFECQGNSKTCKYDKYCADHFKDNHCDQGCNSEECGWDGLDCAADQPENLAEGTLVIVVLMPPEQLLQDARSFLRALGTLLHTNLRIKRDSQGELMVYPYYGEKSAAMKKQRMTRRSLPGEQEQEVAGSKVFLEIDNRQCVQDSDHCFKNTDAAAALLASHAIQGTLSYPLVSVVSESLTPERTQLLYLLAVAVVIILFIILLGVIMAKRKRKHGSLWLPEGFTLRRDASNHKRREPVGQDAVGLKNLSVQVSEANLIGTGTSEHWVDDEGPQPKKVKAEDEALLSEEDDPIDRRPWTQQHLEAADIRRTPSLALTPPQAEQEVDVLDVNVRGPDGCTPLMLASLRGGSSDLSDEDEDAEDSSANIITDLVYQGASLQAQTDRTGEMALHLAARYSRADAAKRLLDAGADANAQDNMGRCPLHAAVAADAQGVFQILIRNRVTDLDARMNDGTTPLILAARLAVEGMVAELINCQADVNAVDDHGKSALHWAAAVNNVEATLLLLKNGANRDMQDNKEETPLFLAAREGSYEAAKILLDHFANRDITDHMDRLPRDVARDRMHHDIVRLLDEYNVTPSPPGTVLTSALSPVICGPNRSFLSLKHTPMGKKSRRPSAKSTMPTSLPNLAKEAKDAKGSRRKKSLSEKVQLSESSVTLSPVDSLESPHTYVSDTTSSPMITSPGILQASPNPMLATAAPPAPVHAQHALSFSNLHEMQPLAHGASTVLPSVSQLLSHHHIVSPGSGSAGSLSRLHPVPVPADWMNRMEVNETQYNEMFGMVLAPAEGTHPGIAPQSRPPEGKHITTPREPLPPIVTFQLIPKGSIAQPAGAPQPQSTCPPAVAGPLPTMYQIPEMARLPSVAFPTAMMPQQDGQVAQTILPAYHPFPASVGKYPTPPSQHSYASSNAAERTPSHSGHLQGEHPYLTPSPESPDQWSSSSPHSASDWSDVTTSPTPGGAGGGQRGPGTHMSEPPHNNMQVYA
# [6] = target: Pro-neuregulin-1, membrane-bound isoform (Homo sapiens) (UniProt Q02297); assay: small molecules binding neuregulin-1 protein – biochemical, small-molecule microarray, fluorescence 635/667, psychiatric disease protein project, primary screen (AID 1075); details: NRG1 binding, 635 nm fluorescence, higher = more signal;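 note: score combines 667 nm spot fluorescence with signal to noise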
# Pro-neuregulin-1, membrane-bound isoform (Homo sapiens), sequence (Q02297 whole entry, looked up, the tested form may be a part, canonical isoform): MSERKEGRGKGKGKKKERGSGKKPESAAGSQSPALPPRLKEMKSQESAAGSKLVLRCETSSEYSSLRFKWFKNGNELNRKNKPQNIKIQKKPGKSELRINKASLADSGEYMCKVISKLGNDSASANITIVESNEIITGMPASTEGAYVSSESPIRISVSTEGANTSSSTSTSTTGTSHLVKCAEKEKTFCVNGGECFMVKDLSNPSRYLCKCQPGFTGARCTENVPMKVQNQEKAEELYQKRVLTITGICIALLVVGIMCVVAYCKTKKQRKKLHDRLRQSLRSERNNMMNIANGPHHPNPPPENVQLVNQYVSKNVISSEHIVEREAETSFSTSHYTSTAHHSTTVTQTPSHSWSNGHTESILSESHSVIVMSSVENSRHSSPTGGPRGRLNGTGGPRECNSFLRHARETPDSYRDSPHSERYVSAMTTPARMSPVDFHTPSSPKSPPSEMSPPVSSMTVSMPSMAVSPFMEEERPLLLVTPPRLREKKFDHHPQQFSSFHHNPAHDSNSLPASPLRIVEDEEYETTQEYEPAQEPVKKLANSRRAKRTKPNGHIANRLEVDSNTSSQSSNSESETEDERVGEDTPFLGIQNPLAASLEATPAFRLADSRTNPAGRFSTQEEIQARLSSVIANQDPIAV
# [7] = tested on: Neuregulin-1 EGF-like domain; assay: small molecules binding NRG1 EGF domain – biochemical, small-molecule microarray, 635 nm fluorescence, primary screen (AID 1081); details: higher = more signal;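 note: binding of the protein to compounds printed on small-molecule microarray slides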
# [8] = FRG1 expression reporter modulators in myotubes – cell-based, C2C12 myotubes, firefly/Renilla luciferase, luminescence, FRG1 inhibition for FSHD, primary screen (AID 1084); details: FRG1 promoter luciferase, higher = more signal, called active from +8 up or from −8 down
# [9] = small molecules captured by biotinylated probe aFST – biochemical, small-molecule microarray, fluorescence 635/667, stem cell growth factor project, primary screen (AID 1086); details: higher = more signal;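 note: score merges 667 nm fluorescence with signal-to-noise of each printed compound spot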
# [10] = binders of probe aHhip on microarray, primary screen, stem cell growth factor project, biochemical, small-molecule microarray, fluorescence 635/667 (AID 1087); details: higher = more signal;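 note: score merges spot fluorescence at 667nm with spot signal to noise ratio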
SMILES,composite z-score [1],composite z-score [2],composite z-score [3],composite z-score [4],composite z-score [5],composite z-score [6],composite z-score [7],z-score [8],composite z-score [9],composite z-score [10]
CCOC(=O)[C@H](CC(C)C)NC(=O)CCC1CC(OC(=O)NCCc2ccc(F)cc2)CC2(CCCC(COC(=O)NCc3cccc(C(F)(F)F)c3)O2)O1 (stereo not given in full),-0.17,0.13,-0.0924,0.983,1.14,0.806,1.16,-0.0179 (inactive),-0.0518,-0.0102
C=C(C)C(=O)OC[C@H]1CN2[C@@H](CC[C@@H](C)[C@@H]2c2ccc(Br)cc2)C(=O)O1,-0.223,0.123,-0.166,0.113,-0.283,0.199,0.0297,0.402 (inactive),-0.155,-0.0618
O=C1[C@H]2[C@H]3[C@H](O)[C@H](O)CC(=NOC[C@@H](O)COCc4ccco4)[C@@H]3CC[C@H]2C(=O)N1Cc1ccccc1,-0.645,0.389,-0.171,-0.0702,0.0535,0.39,1.24,0.668 (inactive),0.248,-0.115
CCOC(=O)CCN1C(=O)[C@H]2[C@H]3[C@H](O)[C@H](O)CC(=NNC(=O)OCc4ccccc4)[C@H]3CC[C@H]2C1=O,-0.594,1.05,-0.133,-0.884,-0.871,-1.03,-1.43,-0.695 (inactive),0.138,-0.0632
C=CC[C@@H]1C=CC(ON=C(C)C)[C@@H](CO)O1 (stereo not given in full),0.0856,-0.809,-0.196,-0.246,-0.561,-0.34,-0.0889,1.35 (inactive),-0.238,0.107
CCCNC(=O)OC[C@H]1O[C@H](CCON=C[C@@H](C)[C@H](OCc2ccccc2)C(C)C)C=C[C@@H]1Oc1ccc(OC)cc1,-0.273,0.729,-0.161,0.416,-0.566,-0.645,-0.814,-0.748 (inactive),-0.307,-0.0346
C[C@@H](c1ccccc1)N1C(=O)[C@H]2[C@H]3[C@H](O)[C@H](O)CC(=NOC[C@@H](O)COCc4ccco4)[C@H]3CC[C@H]2C1=O,-0.605,2.38,-0.212,-0.363,-0.206,-0.438,0.919,0.652 (inactive),0.039,-0.0994
CN1CCc2nc(-c3ccccc3)c(-c3ccccc3)cc2C1,-0.16,0.0357,-0.128,0.239,0.521,-0.013,-0.326,-0.0006 (inactive),-0.117,-0.148
CC(C)=CCCC(C)=CCON=C1C[C@@H](O)[C@@H](O)[C@@H]2[C@@H]3C(=O)N(Cc4ccc5c(c4)OCO5)C(=O)[C@@H]3CC[C@@H]12,-0.316,-0.777,-0.241,0.31,0.397,0.364,0.974,0.397 (inactive),0.396,-0.0618
CCN1C(=O)[C@H]2[C@H]3[C@H](O)[C@H](O)CC(=NO[C@H](C)c4cn([C@H](CO)Cc5ccccc5)nn4)[C@@H]3CC[C@H]2C1=O,-0.907,0.0378,-0.116,1.08,1.01,0.782,0.934,0.804 (inactive),0.606,-0.344
O=C1[C@H]2[C@H]3[C@H](O)[C@H](O)CC(=NO[C@@H]4O[C@H](CO)[C@@H](O)[C@H](O)[C@H]4O)[C@@H]3CC[C@H]2C(=O)N1c1cccc(Oc2ccccc2)c1,-0.309,0.21,-0.125,0.649,0.628,0.495,1.02,0.423 (inactive),0.365,0.0373
CO[C@H]1COC(=O)CCC[C@H](C)[C@H](OC)COC(=O)CC=C[C@@H]1C,-0.535,1.95,-0.142,-0.692,-0.497,-0.441,-0.291,-0.948 (inactive),-0.168,0.0922
COC(=O)[C@H](C)NC(=O)CCC1CC(OC(=O)NCc2ccc3c(c2)OCO3)CC2(CCCC(COC(=O)NCCCN3CCCC3=O)O2)O1 (stereo not given in full),-0.869,0.62,-0.0397,0.469,0.829,0.357,1.04,-0.787 (inactive),1.3,0.0373
O=C1[C@H]2[C@H]3[C@H](O)[C@H](O)CC(=NO[C@@H]4O[C@H](CO)[C@@H](O)[C@H](O)[C@H]4O)[C@@H]3CC[C@H]2C(=O)N1C[C@@H]1CCCO1,-0.603,-0.038,-0.0908,0.529,1.06,-0.0236,0.298,0.746 (inactive),0.254,0.0505
C=CC[C@@H]1C=C[C@H](Oc2ccc(C)cc2)[C@@H](COC(=O)NCc2cccc3ccccc23)O1,-0.406,0.012,-0.144,0.655,-0.141,0.528,0.724,-0.446 (inactive),-0.174,-0.251
CC(=O)OC[C@H]1O[C@@H](ON=C2[C@H]3CCn4c(=O)n(-c5ccccc5)c(=O)n4[C@H]3[C@H](O)[C@@H]3O[C@H]23)[C@H](OC(C)=O)[C@@H](OC(C)=O)[C@@H]1OC(C)=O,-0.512,0.617,-0.0787,0.582,0.396,0.471,0.711,0.295 (inactive),0.259,-0.0024
